The source made the active and inactive calls. Unless noted, no rule for the calls is given here.

Assay [1] can be described thus: compounds binding Alexa647 anti-His antibody – biochemical, small-molecule microarray, 635 nm fluorescence, artefact control for SMM control protein annotation, primary screen (AID 1128).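 Also: score merges feature fluorescence with signal-to-noise for each printed compound spot.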 Particulars: higher = more signal.
The subject of assay [2] is Human papillomavirus type 1a E7 protein (residues 1-88). Kind of assay: HPV1a E7 small-molecule binders, primary screen, biochemical, small-molecule microarray, residues 1-88, 635 nm (AID 1129). Particulars: small-molecule microarray binding, fluorescence 635 nm; higher = more signal.
The target in assay [3] is Focal adhesion kinase 1 (Homo sapiens) (UniProt Q05397). In words: PTK2 protein binding on printed compound slides – biochemical, small-molecule microarray, 635/667 nm fluorescence, BSA, DTT, primary screen (AID 1130).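 Also: composite of spot emission at 667 nm and signal to noise over triplicate slides.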 Particulars: 635 nm fluorescence, higher = more signal.
For assay [4], the system named is Fibrinogen (Alexa647-labelled). In words: Alexa647-fibrinogen binding to printed small molecules – biochemical, small-molecule microarray, 635/667 nm fluorescence, artefact control for SMM control-protein annotation, profiling panel (AID 1131).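 Also: z-score merges 667 nm fluorescence with per-spot signal-to-noise over triplicate slides.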 As to conditions: fibrinogen-A647 binding fluorescence, higher = more signal.
The target in assay [5] is Follistatin (Homo sapiens) (UniProt P19883). Kind of assay: FST protein binding to printed compounds – biochemical, small-molecule microarray, 635/667 nm fluorescence, primary screen (AID 1132). As to conditions: 635 nm fluorescence, higher = more signal.
Assay [6] deals with Fibroblast growth factor 2 (Homo sapiens) (UniProt P09038). In words: basic fibroblast growth factor binding to printed compounds – biochemical, small-molecule microarray, 635/667 nm fluorescence, primary screen (AID 1133). As to conditions: FGF2, fluorescence 635/667, higher = more signal.
The nature of assay [7]: JC-1 mitochondrial potential readout, lung cancer cells – cell-based, A549, JC-1 fluorescence, basal, 24 h, 100 nL, profiling panel (AID 1138).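 Also: A549 lung adenocarcinoma cells under basal conditions with no added stimulus; test concentration not given here.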 Particulars: higher = more signal.
Another assay concerns Lefty1. In words: Lefty1 protein binding to printed compounds – biochemical, small-molecule microarray, 635/667 nm fluorescence, primary screen (AID 1139). As to conditions: fluorescence 635/667, higher = more signal.
In assay [8] the test system is wheat germ agglutinin (Triticum aestivum), Alexa647-labelled. Kind of assay: Alexa647-WGA lectin binding to printed small molecules – biochemical, small-molecule microarray, 635/667 nm fluorescence, artefact control for SMM control-protein annotation, profiling panel (AID 1140).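 Also: score merges 667 nm feature emission with signal to noise over triplicate slides.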 As to conditions: WGA-A647 binding, 635 nm fluorescence, higher = more signal.
In assay [9] the target is Luciferin 4-monooxygenase (Photinus pyralis) (UniProt P08659). In words: inhibition of purified Photinus pyralis luciferase – biochemical, luminescence, purified enzyme, 2006 set, primary screen (AID 1141).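 Also: cell-free assay with purified firefly luciferase at 100 ng per well in PBS; test concentration not given here.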 Particulars: purified firefly luciferase, SteadyGlo luminescence, 30 min; higher = more signal, called active from +8 up or from −8 down.
For assay [10], the system named is Wnt5a (protein binding on small-molecule microarray). Kind of assay: small molecules binding Wnt5a protein – biophysical, small-molecule microarray, 635/667 nm fluorescence, primary screen (AID 1142).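 Also: fluorescence read at 667 nm with signal to noise per printed feature.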 As to conditions: 635 nm fluorescence, higher = more signal.
Assay [11] can be described thus: ATP-based viability of Huh7 replicon cells – cell-based, CellTiter-Glo luminescence, basal, 48 h, cytotoxicity control for HCV replication inhibitor project, primary screen (AID 1143).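 Also: Huh7 hepatoma cells carrying a hepatitis C replication reporter with no stimulus; test concentration not given here.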 Particulars: higher = more signal, called active from +8 up or from −8 down. (In general: Replicon systems follow genome replication, usually without infectious particles.)
Assay [12] in a line: Pseudomonas biofilm growth suppression – PAO1 strain, BacTiter-Glo luminescence, LB-PBS, primary screen (AID 1144). Particulars: P. aeruginosa PAO1 biofilm, 12 h, higher = more signal.
Assay [13] in a line: basal CRE-LacZ reporter activity in PC12 – cell-based, unstimulated, primary screen (AID 1145). Particulars: no forskolin, luminescence, 4.5 h, higher = more signal, called active from +8 up or from −8 down.
Assay [14] is described as follows: forskolin-driven CRE-LacZ activity in PC12 – cell-based, CRE-LacZ reporter, forskolin-stimulated, primary screen (AID 1146).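 Also: PC12 cells with 6xCRE LacZ reporter stimulated by forskolin 10 µM; beta-galactosidase reporter signal reflecting CREB driven transcription.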 As to conditions: luminescence, 4.5 h, higher = more signal, called active from +8 up or from −8 down.
The target of assay [15] is Streptavidin (Streptomyces avidinii) (UniProt P22629). Kind of assay: compounds binding control protein streptavidin – biophysical, small-molecule microarray, 635/667 nm fluorescence, artefact control for SMM compound annotation, primary screen (AID 1147).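 Also: signal reflects streptavidin binding to arrayed compounds as a control protein.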 As to conditions: higher = more signal.
Assay [16] is described as follows: probe aInhba binding on compound microarray – biochemical, small-molecule microarray, 635/667 nm fluorescence, primary screen (AID 1148).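 Also: score merges 667nm spot fluorescence with signal-to-noise for antibody binding to printed compounds.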 As to conditions: higher = more signal.
Assay [17] addresses Torsin-1A (Homo sapiens) (UniProt O14656). Kind of assay: TOR1A wild-type binding on microarray – cell lysate, small-molecule microarray, lysate, 635/667 nm, primary screen (AID 1149). As to conditions: COS7 hTOR1A-WT lysate, 635 nm fluorescence, higher = more signal.
Assay [18] shares this target. Kind of assay: torsin A mutant lysate binding on microarrays – cell lysate, small-molecule microarray, COS7 lysate, 635/667 nm fluorescence, primary screen (AID 1150).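 Also: score pools 667 nm emission and signal to noise measuring lysate protein binding.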 As to conditions: COS7 hTOR1A mutant lysate, 635 nm fluorescence, higher = more signal.
The subject of assay [19] is Sonic hedgehog protein (Shh). In words: Sonic hedgehog microarray binding compounds – biochemical, small-molecule microarray, 635/667 nm fluorescence, primary screen (AID 1151).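 Also: Shh protein binding to compounds spotted on small-molecule microarray slides; score combines spot fluorescence intensity with signal-to-noise across triplicate slides.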 Particulars: 635 nm fluorescence, higher = more signal.

Chain of Fibroblast growth factor 2 (Homo sapiens) (P09038 whole entry, looked up): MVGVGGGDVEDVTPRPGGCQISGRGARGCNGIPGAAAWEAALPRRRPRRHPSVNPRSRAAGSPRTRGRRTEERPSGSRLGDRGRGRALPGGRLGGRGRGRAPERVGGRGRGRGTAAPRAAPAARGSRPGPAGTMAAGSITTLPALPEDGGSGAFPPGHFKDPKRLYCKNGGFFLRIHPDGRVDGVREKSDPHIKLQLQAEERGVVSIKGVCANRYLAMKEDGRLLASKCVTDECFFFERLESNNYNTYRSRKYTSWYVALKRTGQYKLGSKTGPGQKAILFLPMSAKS
Chain of Luciferin 4-monooxygenase (Photinus pyralis) (P08659 whole entry, looked up): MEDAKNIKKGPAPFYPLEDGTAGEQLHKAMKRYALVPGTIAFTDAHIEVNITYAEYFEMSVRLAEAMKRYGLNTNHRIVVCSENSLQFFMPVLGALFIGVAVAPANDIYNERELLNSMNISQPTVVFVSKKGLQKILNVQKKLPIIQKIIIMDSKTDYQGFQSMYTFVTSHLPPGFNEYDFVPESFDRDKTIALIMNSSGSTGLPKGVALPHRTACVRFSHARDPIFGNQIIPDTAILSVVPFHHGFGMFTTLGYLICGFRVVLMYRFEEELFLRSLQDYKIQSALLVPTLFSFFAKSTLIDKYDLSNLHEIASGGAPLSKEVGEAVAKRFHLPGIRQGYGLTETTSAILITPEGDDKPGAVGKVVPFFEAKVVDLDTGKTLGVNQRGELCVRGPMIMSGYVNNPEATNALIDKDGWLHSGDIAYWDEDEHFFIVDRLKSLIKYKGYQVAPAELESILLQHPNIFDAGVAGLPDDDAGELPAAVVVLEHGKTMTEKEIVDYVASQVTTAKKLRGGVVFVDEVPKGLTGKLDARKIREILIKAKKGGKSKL
Chain of Streptavidin (Streptomyces avidinii) (P22629 whole entry, looked up): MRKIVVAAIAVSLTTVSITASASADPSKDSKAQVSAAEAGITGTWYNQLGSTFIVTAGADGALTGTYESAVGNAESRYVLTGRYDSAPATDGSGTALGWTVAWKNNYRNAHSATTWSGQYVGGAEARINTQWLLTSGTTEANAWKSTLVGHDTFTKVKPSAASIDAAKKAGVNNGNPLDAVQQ
Chain of Follistatin (Homo sapiens) (P19883 whole entry, looked up): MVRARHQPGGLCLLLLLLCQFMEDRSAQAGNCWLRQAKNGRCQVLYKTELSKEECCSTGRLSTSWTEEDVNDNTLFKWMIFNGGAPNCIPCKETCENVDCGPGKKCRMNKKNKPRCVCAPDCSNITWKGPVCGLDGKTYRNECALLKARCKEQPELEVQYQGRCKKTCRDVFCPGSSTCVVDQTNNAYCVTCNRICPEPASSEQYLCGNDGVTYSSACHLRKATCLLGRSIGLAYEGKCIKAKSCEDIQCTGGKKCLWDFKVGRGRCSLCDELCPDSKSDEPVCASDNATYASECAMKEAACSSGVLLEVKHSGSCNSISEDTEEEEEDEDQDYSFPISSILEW
Chain of Torsin-1A (Homo sapiens) (O14656 whole entry, looked up): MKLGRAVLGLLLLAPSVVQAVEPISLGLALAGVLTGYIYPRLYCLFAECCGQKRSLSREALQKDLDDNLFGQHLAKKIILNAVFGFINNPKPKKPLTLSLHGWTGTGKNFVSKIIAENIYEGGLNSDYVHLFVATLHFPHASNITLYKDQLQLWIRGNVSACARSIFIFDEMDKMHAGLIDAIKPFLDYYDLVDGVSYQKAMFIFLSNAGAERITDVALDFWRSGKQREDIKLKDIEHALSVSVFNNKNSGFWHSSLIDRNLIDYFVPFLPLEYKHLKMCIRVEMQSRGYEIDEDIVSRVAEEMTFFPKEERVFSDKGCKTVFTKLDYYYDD
Chain of Focal adhesion kinase 1 (Homo sapiens) (Q05397 whole entry, looked up): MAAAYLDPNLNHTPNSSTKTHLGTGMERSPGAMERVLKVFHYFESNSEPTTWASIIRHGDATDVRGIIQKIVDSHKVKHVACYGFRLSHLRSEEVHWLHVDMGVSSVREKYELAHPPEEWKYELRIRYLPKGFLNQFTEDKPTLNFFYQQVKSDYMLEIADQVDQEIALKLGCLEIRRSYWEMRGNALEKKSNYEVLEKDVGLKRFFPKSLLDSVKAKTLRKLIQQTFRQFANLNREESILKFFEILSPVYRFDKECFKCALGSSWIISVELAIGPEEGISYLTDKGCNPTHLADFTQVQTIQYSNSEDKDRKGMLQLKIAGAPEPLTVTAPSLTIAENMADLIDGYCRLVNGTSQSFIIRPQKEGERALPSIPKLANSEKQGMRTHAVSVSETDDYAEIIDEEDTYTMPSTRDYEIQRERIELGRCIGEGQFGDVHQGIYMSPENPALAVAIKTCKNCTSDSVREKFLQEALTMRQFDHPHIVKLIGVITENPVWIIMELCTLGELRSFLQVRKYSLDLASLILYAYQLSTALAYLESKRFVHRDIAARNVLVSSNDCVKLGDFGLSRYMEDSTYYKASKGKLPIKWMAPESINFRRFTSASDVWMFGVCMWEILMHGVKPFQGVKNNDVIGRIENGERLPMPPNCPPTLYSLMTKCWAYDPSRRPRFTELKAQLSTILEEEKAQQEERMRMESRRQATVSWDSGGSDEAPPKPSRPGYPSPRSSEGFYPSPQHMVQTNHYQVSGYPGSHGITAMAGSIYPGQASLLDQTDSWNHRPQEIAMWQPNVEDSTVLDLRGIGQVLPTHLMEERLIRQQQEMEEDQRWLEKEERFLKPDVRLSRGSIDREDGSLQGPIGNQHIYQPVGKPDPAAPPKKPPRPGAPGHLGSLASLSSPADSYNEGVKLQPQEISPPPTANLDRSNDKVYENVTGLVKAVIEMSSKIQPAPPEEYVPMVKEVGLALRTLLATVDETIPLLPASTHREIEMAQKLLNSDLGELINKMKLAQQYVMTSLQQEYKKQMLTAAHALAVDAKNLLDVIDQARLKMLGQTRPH

In the case of `COC(=O)C=C(CC(O)c1cccc(Cl)c1)OC` (stereo not given), the composite z-score in assay [1] was 1.14; in assay [2], 1.15; in [3], 0.0918; in assay [4], 0.6; in assay [5] it was -0.431; in assay [6], -0.0579. Further, the composite z-score in the assay with Lefty1 was -0.492; in assay [8], 1.04; in assay [10], 0.321; in assay [15], 0.307; in assay [16] it was 1.09; in the assay with Torsin-1A (Homo sapiens) [17], 0.208. Moreover, the composite z-score with Torsin-1A (Homo sapiens) [18] was 1.11; in [19], -0.425. Further, the z-score is -0.252 in [7]; 0.699 (inactive) in assay [9]; -2.41 (inactive) in [11]; -0.179 (inactive) in assay [12]; -0.116 (inactive) in assay [13]; -0.809 (inactive) in assay [14].
For the compound `O=C1O[C@H](c2ccccc2)[C@H](c2ccccc2)N2[C@H]1[C@@H](C(=O)O)[C@]1(C(=O)Nc3ccc(C#CC4=CCCCC4)cc31)[C@H]2c1ccccc1OCCO`, the composite z-score was determined as 1.76 in assay [1]; 1.23 in assay [2]; 0.827 in assay [3]; 0.922 in [4]; 1.26 in [5]; 1.08 in assay [6]. In addition, the composite z-score in the assay on Lefty1 is 1.63; in assay [8], 1.18; in assay [10], 1.02; in assay [15], 1.97; in assay [16] it was 0.17; with Torsin-1A (Homo sapiens) [17], 0.849. Besides, the composite z-score worked out at 0.516 with Torsin-1A (Homo sapiens) [18] and 0.892 in assay [19]. In addition, the z-score in [7] is -2.56; in assay [9], -6.51 (inactive); in [11], -4.67 (inactive); in assay [12], -0.177 (inactive); in assay [13], 17.1 (active); in [14], 26.1 (active).
Turning to `C=CC[C@]1(C(=O)NCCCOC)N=C(c2ccc(OCCCO)cc2)O[C@H]1c1ccccc1N=[N+]=[N-]`, the composite z-score came to 2.54 in assay [1]; 1.22 in assay [2]; 0.143 in [3]; 0.967 in assay [4]; 1.26 in assay [5]; 1.28 in assay [6]. For the same compound, the composite z-score in the assay with Lefty1 was -0.397; in [8], 0.542; in assay [10], 0.485; in assay [15], 1.39; in assay [16], 0.611; with Torsin-1A (Homo sapiens) [17], 0.0108. The results for the composite z-score (with Torsin-1A (Homo sapiens) [18]; in [19]) were 0.878 and -0.477, respectively. For the same compound, the z-score in assay [7] was 0.688; in [9], -8.19 (active); in [11], -2.57 (inactive); in assay [12], -0.742 (inactive); in [13], 2.14 (inactive); in [14], -1.5 (inactive).
For `COc1ccc(C(=O)O[C@H]2CC[C@]3(C)C4=C(CCC3C2(C)C)[C@]2(C)CC[C@H]([C@H](C)CCCC(C)C)[C@@]2(C)CC4)cc1` (stereo not given in full), the composite z-score in assay [1] is 0.541; in assay [2] it was 0.607; in [3], -0.0307; in assay [4], 0.206; in assay [5], 0.625; in assay [6] it was 0.483. The composite z-score is 0.493 in the assay with Lefty1; 0.103 in [8]; 0.314 in assay [10]; 0.25 in assay [15]; -0.103 in [16]; 0.344 with Torsin-1A (Homo sapiens) [17]. Further, the figures for the composite z-score (in the assay with Torsin-1A (Homo sapiens) [18]; in assay [19]) were 0.609 and 1, respectively. In addition, the z-score in assay [7] was 1.41; in assay [9], -0.384 (inactive); in assay [11], -1.02 (inactive); in assay [12] it was -1.6 (inactive); in assay [13], 0.131 (inactive); in [14] it was -0.634 (inactive).
As to `O=C1NC(=O)C2C1C=CC(C(O)c1cccc3ccccc13)N2Nc1ccccn1` (stereo not given), the composite z-score in [1] is 1.97; in [2], 0.158; in assay [3], 0.132; in assay [4], -0.207; in [5], 0.169; in assay [6] it was 0.11. Further, the composite z-score in the assay with Lefty1 is -0.34; in assay [8], 0.0591; in assay [10], 0.0051; in assay [15], 0.278; in [16], 0.185; in the assay with Torsin-1A (Homo sapiens) [17], 0.16. In addition, the composite z-score with Torsin-1A (Homo sapiens) [18] was 0.231; in assay [19], -0.516. Besides, the z-score was 1.55 in [7]; 0.135 (inactive) in assay [9]; 0.697 (inactive) in assay [11]; -0.484 (inactive) in [12]; -0.522 (inactive) in assay [13]; -0.285 (inactive) in assay [14].
